The text below walks through data of publication PMC7862700, “An all-to-all approach to the identification of sequence-specific readers for epigenetic DNA modifications on cytosine”.

What all share (test): DAPPL (digital affinity profiling via proximity ligation, sequencing); 10 mM Tris-HCl pH 7.5, 50 mM NaCl, 1 mM DTT, 4% glycerol, room temperature, 30 min; GST-TFs on glutathione beads, 16-mer random dsDNA library, 0.1% formaldehyde crosslink after washing; high values mean tight binding
What all share (settings): protein: recombinant; tags: N-terminal GST; dsDNA, one strand shown

The target in one assay is T1, FLI1 (Homo sapiens, UniProt Q01543 1-452).
T1 sequence: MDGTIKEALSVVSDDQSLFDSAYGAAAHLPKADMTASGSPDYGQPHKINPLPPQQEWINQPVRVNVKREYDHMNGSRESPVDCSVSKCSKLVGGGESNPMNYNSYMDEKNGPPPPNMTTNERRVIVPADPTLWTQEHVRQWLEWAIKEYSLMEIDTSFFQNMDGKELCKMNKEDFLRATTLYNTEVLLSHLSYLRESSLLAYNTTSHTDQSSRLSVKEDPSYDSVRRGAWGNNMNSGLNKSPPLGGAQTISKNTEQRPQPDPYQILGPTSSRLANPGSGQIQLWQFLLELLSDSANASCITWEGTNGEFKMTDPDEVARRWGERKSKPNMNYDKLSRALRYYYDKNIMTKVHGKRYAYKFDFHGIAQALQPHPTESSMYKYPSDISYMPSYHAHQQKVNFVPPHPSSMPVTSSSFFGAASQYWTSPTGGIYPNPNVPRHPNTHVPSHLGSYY
The method in brief:
(§1)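 Each value of binding signal is a hexamer's read frequency for a factor divided by the same hexamer's frequency in the tag-only sample. Barcoded, bead-captured GST fusions of human transcription factors made in yeast were pooled with that sample and incubated with 200 nmole of a random double-stranded 16-mer DNA library in Tris/NaCl/DTT/glycerol buffer at room temperature for 30 min. Washing, 0.1% formaldehyde crosslinking, proximity ligation, PCR and Illumina NextSeq500 sequencing followed.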

The target in the next assay is T2, SPIC (Homo sapiens, UniProt Q8N5J4 1-248).
T2 sequence: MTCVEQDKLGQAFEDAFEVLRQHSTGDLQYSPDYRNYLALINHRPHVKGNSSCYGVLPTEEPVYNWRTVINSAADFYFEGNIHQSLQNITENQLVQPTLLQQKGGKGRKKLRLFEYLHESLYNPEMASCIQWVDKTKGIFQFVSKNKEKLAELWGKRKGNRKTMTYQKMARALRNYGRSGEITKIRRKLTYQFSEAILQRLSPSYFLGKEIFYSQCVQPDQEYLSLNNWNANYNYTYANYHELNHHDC
An outline of the steps: as §1

In another assay the target is T3, ETV2 (Homo sapiens, UniProt O00321 1-342).
T3 sequence: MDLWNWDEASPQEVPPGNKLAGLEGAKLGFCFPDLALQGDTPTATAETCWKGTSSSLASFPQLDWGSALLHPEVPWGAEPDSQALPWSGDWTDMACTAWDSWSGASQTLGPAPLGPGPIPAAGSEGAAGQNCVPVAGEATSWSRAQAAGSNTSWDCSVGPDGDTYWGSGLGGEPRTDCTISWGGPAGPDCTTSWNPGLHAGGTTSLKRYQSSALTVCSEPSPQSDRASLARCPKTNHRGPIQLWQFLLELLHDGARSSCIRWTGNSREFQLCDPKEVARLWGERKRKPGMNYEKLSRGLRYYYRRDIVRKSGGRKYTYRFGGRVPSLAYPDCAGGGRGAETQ
The method in brief:
as §1

The next assay deals with T4, ETV3L (Homo sapiens, UniProt Q6ZN32 1-361).
T4 sequence: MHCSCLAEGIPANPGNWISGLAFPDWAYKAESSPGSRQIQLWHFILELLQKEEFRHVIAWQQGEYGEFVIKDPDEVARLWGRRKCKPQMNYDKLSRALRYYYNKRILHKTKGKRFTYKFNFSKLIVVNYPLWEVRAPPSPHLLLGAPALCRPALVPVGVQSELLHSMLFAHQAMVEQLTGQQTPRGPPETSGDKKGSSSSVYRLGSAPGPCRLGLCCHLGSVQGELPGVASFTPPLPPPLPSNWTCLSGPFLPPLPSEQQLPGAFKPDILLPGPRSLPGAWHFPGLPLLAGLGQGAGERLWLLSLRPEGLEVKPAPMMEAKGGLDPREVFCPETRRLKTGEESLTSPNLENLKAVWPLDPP
The method in brief: as §1

A further assay addresses T5, ETV7 (Homo sapiens, UniProt Q9Y603 1-341).
T5 sequence: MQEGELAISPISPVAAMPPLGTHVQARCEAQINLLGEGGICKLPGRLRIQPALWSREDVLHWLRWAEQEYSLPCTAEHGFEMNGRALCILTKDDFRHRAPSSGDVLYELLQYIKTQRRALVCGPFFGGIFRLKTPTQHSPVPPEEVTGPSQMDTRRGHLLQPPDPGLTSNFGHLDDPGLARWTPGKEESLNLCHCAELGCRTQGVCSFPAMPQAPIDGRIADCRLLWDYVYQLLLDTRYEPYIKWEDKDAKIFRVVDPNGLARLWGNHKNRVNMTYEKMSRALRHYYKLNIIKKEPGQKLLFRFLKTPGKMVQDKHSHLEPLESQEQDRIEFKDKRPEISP
An outline of the steps: as §1

The target in another assay is T6, ELK1 (Homo sapiens, UniProt P19419 1-428).
T6 sequence: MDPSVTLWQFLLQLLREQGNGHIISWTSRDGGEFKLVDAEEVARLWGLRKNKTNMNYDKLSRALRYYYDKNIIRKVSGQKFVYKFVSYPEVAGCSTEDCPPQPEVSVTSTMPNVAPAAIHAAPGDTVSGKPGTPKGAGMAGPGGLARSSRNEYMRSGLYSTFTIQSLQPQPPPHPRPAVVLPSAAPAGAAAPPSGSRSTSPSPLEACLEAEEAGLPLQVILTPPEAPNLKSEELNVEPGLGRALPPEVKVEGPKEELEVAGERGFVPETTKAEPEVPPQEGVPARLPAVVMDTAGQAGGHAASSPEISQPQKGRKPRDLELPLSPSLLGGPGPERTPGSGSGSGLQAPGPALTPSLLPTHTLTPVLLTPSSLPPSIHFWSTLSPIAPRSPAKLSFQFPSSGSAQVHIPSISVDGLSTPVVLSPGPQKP
An outline of the steps: as §1

Another assay concerns the target ELF1 (Homo sapiens, UniProt P32519 1-619). An outline of the steps:
as §1

The next assay deals with SPIB (Homo sapiens, UniProt Q01892 1-262). The method in brief:
as §1

Another assay addresses ELF4 (Homo sapiens, UniProt Q99607 1-663). An outline of the steps:
as §1

The target of another assay is T7, ERF (Homo sapiens, UniProt P50548 1-548).
T7 sequence: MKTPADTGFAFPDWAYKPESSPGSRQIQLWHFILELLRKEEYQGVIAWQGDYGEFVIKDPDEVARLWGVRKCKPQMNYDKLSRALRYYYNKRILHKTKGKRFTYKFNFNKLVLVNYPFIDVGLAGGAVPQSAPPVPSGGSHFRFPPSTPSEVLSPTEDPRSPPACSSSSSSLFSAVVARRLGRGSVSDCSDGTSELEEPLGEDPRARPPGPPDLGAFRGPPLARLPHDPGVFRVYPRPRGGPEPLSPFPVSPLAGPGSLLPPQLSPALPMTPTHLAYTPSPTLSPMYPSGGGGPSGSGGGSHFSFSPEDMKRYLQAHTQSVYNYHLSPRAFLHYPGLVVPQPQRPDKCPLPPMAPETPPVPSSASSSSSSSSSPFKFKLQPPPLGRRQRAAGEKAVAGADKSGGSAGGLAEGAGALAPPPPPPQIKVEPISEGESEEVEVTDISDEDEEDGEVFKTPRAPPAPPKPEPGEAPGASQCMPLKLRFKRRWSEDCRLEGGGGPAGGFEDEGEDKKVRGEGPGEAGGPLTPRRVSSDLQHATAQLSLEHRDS
The method in brief: as §1

The next assay deals with T8, ELK3 (Homo sapiens, UniProt P41970 1-407).
T8 sequence: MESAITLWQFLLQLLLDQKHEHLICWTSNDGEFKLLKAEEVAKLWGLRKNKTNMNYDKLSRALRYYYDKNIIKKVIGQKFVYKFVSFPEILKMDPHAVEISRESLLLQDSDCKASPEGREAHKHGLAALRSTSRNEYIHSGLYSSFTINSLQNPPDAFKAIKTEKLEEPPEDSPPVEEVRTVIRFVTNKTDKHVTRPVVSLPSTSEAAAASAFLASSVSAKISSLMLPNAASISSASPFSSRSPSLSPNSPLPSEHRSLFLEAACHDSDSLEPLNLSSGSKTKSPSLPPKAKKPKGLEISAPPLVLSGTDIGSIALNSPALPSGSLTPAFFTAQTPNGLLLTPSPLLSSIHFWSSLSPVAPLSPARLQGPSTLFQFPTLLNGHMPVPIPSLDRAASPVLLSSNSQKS
An outline of the steps:
as §1

The target in the next assay is T9, GABPA (Homo sapiens, UniProt Q06546 1-454).
T9 sequence: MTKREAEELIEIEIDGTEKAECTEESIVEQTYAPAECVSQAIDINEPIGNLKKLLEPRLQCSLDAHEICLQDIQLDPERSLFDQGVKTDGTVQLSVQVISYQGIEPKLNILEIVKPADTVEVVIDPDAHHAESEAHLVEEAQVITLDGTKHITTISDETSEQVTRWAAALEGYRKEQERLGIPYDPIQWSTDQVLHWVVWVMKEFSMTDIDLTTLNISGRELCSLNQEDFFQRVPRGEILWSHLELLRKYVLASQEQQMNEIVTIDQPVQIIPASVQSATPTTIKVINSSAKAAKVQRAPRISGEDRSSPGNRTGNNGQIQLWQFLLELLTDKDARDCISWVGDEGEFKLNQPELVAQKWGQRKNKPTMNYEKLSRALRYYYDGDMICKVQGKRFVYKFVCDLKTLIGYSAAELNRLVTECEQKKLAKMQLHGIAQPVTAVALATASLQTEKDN
The method in brief: as §1

The next assay addresses T10, ERG (Homo sapiens, UniProt P11308 1-479).
T10 sequence: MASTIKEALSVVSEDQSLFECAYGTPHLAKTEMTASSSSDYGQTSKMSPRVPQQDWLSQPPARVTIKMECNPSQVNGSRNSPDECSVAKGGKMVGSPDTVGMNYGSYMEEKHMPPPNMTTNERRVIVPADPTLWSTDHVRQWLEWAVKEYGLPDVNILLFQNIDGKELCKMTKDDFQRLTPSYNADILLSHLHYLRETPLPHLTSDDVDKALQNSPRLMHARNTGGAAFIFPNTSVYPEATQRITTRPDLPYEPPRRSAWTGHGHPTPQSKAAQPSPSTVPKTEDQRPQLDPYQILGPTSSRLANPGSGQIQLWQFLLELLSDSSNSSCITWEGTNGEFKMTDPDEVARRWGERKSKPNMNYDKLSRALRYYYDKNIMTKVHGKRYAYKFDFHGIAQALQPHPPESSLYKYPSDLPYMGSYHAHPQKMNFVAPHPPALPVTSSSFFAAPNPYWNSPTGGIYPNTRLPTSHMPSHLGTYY
An outline of the steps:
as §1

A further assay concerns the target T11, EHF (Homo sapiens, UniProt Q9NZC4 1-300).
T11 sequence: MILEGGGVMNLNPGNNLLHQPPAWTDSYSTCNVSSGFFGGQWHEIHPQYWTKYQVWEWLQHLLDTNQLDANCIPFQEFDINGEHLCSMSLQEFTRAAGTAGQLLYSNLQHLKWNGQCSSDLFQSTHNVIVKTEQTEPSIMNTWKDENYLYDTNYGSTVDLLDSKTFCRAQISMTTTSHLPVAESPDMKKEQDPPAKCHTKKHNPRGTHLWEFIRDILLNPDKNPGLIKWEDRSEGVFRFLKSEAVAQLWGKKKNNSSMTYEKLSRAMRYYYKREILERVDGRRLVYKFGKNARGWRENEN
The method in brief:
as §1

Another assay addresses ETV1 (Homo sapiens, UniProt P50549 1-477). An outline of the steps:
as §1

The target of the next assay is T12, ETS2 (Homo sapiens, UniProt P15036 1-469).
T12 sequence: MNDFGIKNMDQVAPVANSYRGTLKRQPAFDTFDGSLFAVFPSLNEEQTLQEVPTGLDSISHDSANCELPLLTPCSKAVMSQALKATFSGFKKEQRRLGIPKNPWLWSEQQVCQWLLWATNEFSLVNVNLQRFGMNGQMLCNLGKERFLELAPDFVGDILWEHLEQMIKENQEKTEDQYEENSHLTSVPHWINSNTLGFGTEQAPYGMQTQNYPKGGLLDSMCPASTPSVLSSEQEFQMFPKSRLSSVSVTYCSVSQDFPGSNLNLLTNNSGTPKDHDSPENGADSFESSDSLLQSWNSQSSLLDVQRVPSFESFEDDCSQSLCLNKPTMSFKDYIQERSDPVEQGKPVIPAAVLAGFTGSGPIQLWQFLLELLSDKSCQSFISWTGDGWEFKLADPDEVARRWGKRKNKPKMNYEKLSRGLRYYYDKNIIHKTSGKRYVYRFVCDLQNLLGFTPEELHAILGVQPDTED
The method in brief:
as §1

Sequence of ELF1 (P32519 whole entry): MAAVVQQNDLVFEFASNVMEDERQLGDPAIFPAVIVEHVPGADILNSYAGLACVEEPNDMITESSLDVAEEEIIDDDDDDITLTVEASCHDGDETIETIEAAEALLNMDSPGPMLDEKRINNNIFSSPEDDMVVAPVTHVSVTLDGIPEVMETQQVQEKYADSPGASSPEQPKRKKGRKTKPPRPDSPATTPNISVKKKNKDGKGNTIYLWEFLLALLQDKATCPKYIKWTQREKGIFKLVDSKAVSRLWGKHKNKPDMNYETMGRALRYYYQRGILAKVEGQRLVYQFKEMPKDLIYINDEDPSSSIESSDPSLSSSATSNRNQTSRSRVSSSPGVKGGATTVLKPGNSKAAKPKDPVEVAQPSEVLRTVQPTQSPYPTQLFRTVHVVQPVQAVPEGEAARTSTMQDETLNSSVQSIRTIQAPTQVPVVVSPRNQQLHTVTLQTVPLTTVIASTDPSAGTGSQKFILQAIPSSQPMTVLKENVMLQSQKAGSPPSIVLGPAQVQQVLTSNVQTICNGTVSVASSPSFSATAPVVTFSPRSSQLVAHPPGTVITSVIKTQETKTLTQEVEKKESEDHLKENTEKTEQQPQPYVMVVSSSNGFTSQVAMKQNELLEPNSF
Sequence of ELF4 (Q99607 whole entry): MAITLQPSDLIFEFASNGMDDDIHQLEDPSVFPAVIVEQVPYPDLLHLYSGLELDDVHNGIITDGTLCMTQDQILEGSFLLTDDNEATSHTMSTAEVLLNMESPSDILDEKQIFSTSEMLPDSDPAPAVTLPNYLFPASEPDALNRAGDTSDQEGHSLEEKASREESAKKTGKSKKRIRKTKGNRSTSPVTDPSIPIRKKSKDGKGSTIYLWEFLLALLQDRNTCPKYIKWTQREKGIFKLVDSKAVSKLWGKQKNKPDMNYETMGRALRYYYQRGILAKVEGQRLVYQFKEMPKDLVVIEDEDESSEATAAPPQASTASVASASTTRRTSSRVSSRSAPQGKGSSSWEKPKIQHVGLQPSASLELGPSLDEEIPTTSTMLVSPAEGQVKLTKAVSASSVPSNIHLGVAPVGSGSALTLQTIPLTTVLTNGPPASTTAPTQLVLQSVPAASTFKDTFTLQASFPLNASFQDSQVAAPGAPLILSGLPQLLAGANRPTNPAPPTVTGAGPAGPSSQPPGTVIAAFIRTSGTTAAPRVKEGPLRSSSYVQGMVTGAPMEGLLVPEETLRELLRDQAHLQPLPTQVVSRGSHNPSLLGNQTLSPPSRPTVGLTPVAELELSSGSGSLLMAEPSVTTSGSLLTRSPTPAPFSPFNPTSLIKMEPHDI
Sequence of SPIB (Q01892 whole entry): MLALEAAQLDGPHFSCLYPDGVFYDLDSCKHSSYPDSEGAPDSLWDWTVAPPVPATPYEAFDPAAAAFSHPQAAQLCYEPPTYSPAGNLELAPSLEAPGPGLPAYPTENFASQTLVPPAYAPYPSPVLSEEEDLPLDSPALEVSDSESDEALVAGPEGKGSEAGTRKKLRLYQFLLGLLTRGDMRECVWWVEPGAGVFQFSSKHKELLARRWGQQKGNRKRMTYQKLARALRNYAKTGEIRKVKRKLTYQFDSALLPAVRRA
Sequence of ETV1 (P50549 whole entry): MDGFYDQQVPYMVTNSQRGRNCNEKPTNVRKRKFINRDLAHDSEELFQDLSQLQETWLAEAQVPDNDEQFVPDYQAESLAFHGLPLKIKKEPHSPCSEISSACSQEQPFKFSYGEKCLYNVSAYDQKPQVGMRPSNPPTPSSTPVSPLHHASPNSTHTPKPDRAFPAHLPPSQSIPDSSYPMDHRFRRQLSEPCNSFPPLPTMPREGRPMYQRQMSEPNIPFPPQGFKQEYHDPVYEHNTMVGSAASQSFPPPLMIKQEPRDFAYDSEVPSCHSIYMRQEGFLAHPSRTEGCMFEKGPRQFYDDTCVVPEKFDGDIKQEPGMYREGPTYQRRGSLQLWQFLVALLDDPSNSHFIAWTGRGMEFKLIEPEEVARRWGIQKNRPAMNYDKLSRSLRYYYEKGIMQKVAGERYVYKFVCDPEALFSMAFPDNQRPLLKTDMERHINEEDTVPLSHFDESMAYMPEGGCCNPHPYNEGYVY

For the sequence TCGTTA, the binding signal with FLI1 is 1 fold enrichment (6-mer frequency, TF over GST control); with SPIC it was 1.02 fold enrichment (6-mer frequency, TF over GST control); with ETV2, 1.08 fold enrichment (6-mer frequency, TF over GST control); with ETV3L, 1.01 fold enrichment (6-mer frequency, TF over GST control); with ETV7, 1.06 fold enrichment (6-mer frequency, TF over GST control).
On to CGGCCC, for which the binding signal in the assay with FLI1 was 1.05 fold enrichment (6-mer frequency, TF over GST control); in the assay with ELK1, 1.03 fold enrichment (6-mer frequency, TF over GST control); with ELF1, 1.01 fold enrichment (6-mer frequency, TF over GST control); with SPIB it was 1.07 fold enrichment (6-mer frequency, TF over GST control); with ELF4, 1.03 fold enrichment (6-mer frequency, TF over GST control); with ETV2, 1.19 fold enrichment (6-mer frequency, TF over GST control). Moreover, the binding signal was 1.01 fold enrichment (6-mer frequency, TF over GST control) with ERF and 1.05 fold enrichment (6-mer frequency, TF over GST control) in the assay with ETV7.
Turning to GTGTAC, the binding signal with FLI1 is 1.07 fold enrichment (6-mer frequency, TF over GST control); with ELK3, 1.03 fold enrichment (6-mer frequency, TF over GST control); with SPIC it was 1.2 fold enrichment (6-mer frequency, TF over GST control).
As to GTCGAC, the binding signal was 1.04 fold enrichment (6-mer frequency, TF over GST control) with FLI1; 1.02 fold enrichment (6-mer frequency, TF over GST control) in the assay with GABPA; 1.07 fold enrichment (6-mer frequency, TF over GST control) with ERG; 1.01 fold enrichment (6-mer frequency, TF over GST control) in the assay with EHF; 1.06 fold enrichment (6-mer frequency, TF over GST control) with ELK3; 1.07 fold enrichment (6-mer frequency, TF over GST control) with SPIC. For the same sequence, the binding signal is 1.02 fold enrichment (6-mer frequency, TF over GST control) with ETV2; 1 fold enrichment (6-mer frequency, TF over GST control) with ETV1; 1.07 fold enrichment (6-mer frequency, TF over GST control) with ERF; 1.04 fold enrichment (6-mer frequency, TF over GST control) in the assay with ETS2.
